Inconclusive results are not listed. A number with no mark means an inactive call. Active and inactive are the calls of the source. The call rests on the fitted dose curve; in most records, active means well fitted cell-killing curve with a large enough effect; inconclusive means small, poorly fitted or top-dose-only effect, or effect the other way; inactive means no such curve, though single readings can be large or run the other way.
Key:
[1] = Quantitative High-Throughput drug screen in 47 multiple myeloma cell lines against the NCATS MIPE library collection: KMS28PE_JCRB cell viability assay (AID 1918983); further: nearly all actives have a fitted effect of over 35% in size
Method in brief: (§1)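 Inhibition of viability over 48 h was scored by ATP content (CellTiter-Glo) in 500-cell wells. Zero and full viability were defined by media-only and DMSO-only wells.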

[2] = Quantitative High-Throughput drug screen in 47 multiple myeloma cell lines against the NCATS MIPE library collection: L363_DSMZ cell viability assay (AID 1918984); further: nearly all actives have a fitted effect of over 40% in size
Method in brief: as §1

[3] = Quantitative High-Throughput drug screen in 47 multiple myeloma cell lines against the NCATS MIPE library collection: KMS34_JCRB cell viability assay (AID 1918985); further: nearly all actives have a fitted effect of over 40% in size
Method in brief: as §1

[4] = Quantitative High-Throughput drug screen in 47 multiple myeloma cell lines against the NCATS MIPE library collection: OCIMY7_PLB cell viability assay (AID 1918987); further: nearly all actives have a fitted effect of over 65% in size
Method in brief: as §1

[5] = Quantitative High-Throughput drug screen in 47 multiple myeloma cell lines against the NCATS MIPE library collection: OCIMY5_PLB cell viability assay (AID 1918988); further: nearly all actives have a fitted effect of over 65% in size
Method in brief: as §1

[6] = Quantitative High-Throughput drug screen in 47 multiple myeloma cell lines against the NCATS MIPE library collection: OPM1_PLB cell viability assay (AID 1918989); further: nearly all actives have a fitted effect of over 40% in size
Method in brief: as §1

[7] = Quantitative High-Throughput drug screen in 47 multiple myeloma cell lines against the NCATS MIPE library collection: SKMM1_PLB cell viability assay (AID 1919863); conditions: SKMM1 myeloma viability, CellTiter-Glo ATP, 48 h; viability: active compounds read low; further: nearly all actives have a fitted effect of over 35% in size; on viability: series mostly up to about 46 µM
Method in brief: as §1

[8] = Quantitative High-Throughput drug screen in 47 multiple myeloma cell lines against the NCATS MIPE library collection: U266_ATCC cell viability assay (AID 1919864); further: nearly all actives have a fitted effect of over 35% in size
Method in brief: as §1

[9] = Quantitative High-Throughput drug screen in 47 multiple myeloma cell lines against the NCATS MIPE library collection: XG6_PLB cell viability assay (AID 1919865); further: nearly all actives have a fitted effect of over 40% in size
Method in brief: as §1

[10] = Quantitative High-Throughput drug screen in 47 multiple myeloma cell lines against the NCATS MIPE library collection: LP1_DSMZ cell viability assay (AID 1918982); further: nearly all actives have a fitted effect of over 35% in size
Method in brief: as §1
Potency means the concentration at half of the fitted maximal effect.

Compound	Potency [1]	Potency [2]	Potency [3]	Potency [4]	Potency [5]	Potency [6]	Potency [7]	Potency [8]	Potency [9]	Potency [10]	viability [7] [%]
CC(C)C[C@H](NC(=O)CNC(=O)c1cc(Cl)ccc1Cl)B(O)O	0.0833 µM (active)	0.132 µM (active)	0.059 µM (active)	0.0418 µM (active)	0.0372 µM (active)	0.0469 µM (active)	0.296 µM (active)	0.0833 µM (active)	0.0372 µM (active)	–	–
O=C(O)c1ccc2c(c1)nc(Nc1cccc(Cl)c1)c1ccncc12	13.2 µM (active)	4.69 µM (active)	10.5 µM (active)	2.35 µM (active)	13.2 µM (active)	9.35 µM (active)	10.5 µM (active)	5.26 µM (active)	3.72 µM (active)	–	–
O=C(Nc1cc(C(F)(F)F)cc(C(F)(F)F)c1)c1cc(Cl)ccc1O	1.66 µM (active)	0.833 µM (active)	1.48 µM (active)	1.87 µM (active)	2.35 µM (active)	0.833 µM (active)	0.833 µM (active)	1.48 µM (active)	0.935 µM (active)	–	–
C=C1C(=CC=C2CCC[C@]3(C)[C@@H]([C@H](C)C=C[C@H](C)C(C)C)CC[C@@H]23)C[C@@H](O)C[C@@H]1O	13.2 µM (active)	0.264 µM (active)	3.32 µM (active)	11.8 µM (active)	0.526 µM (active)	1.66 µM (active)	14.8 µM (active)	1.05 µM (active)	1.87 µM (active)	–	–
CC(C)c1cc(C(=O)N2Cc3ccc(CN4CCN(C)CC4)cc3C2)c(O)cc1O	0.332 µM (active)	0.059 µM (active)	0.235 µM (active)	0.0264 µM (active)	0.105 µM (active)	0.118 µM (active)	0.418 µM (active)	–	0.296 µM (active)	–	–
Cc1nc2cnc3ccc(C#Cc4cccnc4)cc3c2n1-c1ccc(C(C)(C)C#N)cc1	–	–	–	0.105 µM (active)	6.62 µM (active)	0.0526 µM (active)	3.72 µM (active)	–	0.0105 µM (active)	0.0833 µM (active)	–
CC(=O)SC[C@@H](C)C(=O)N1CCC[C@H]1C(=O)N[C@@H](Cc1ccccc1)C(=O)O	–	–	–	inactive	–	inactive	–	–	–	inactive	151
Cc1cccc(C=NNc2cc(N3CCOCC3)nc(OCCc3ccccn3)n2)c1	–	0.235 µM (active)	–	–	23.5 µM (active)	4.18 µM (active)	16.6 µM (active)	6.62 µM (active)	16.6 µM (active)	11.8 µM (active)	–
CN(C)Cc1c(C(=O)NCCOc2ccc(C(=O)NO)cc2)oc2ccccc12	0.743 µM (active)	0.332 µM (active)	0.526 µM (active)	0.59 µM (active)	0.469 µM (active)	0.469 µM (active)	1.05 µM (active)	–	2.96 µM (active)	–	–
CN(C)c1nc(Cc2ccc(NC(=O)c3ccc4ccccc4c3)cc2)nc(Cl)c1CC(=O)O	inactive	–	–	–	1.66 µM (active)	inactive	–	inactive	inactive	inactive	–
C#Cc1cccc(Nc2ncnc3cc(OC)c(OCCCCCCC(=O)NO)cc23)c1	0.118 µM (active)	0.0526 µM (active)	1.05 µM (active)	0.148 µM (active)	0.0053 µM (active)	0.264 µM (active)	0.418 µM (active)	0.105 µM (active)	–	–	–
Cc1ccc(C(=O)Nc2ccc(CN3CCN(C)CC3)c(C(F)(F)F)c2)cc1C#Cc1cnc2cccnn12	5.9 µM (active)	0.833 µM (active)	3.32 µM (active)	0.264 µM (active)	1.48 µM (active)	0.59 µM (active)	5.9 µM (active)	14.8 µM (active)	0.662 µM (active)	–	–
C=C1C(=CC=C2CCCC3(C)[C@@H]([C@H](C)C=CC=CC(O)(CC)CC)CC[C@@H]23)C[C@@H](O)C[C@@H]1O (stereo partly specified)	26.4 µM (active)	23.5 µM (active)	20.9 µM (active)	29.6 µM (active)	10.5 µM (active)	18.7 µM (active)	–	23.5 µM (active)	18.7 µM (active)	–	–
C[C@@H]1COC(Nc2ccc3ncnc(Nc4ccc(OCc5nccs5)c(Cl)c4)c3c2)=N1	–	–	–	–	2.96 µM (active)	16.6 µM (active)	–	18.7 µM (active)	0.0372 µM (active)	26.4 µM (active)	–
Nc1ncnc2c1c(-c1cnc3[nH]ccc3c1)nn2C1CCCC1	1.87 µM (active)	0.0935 µM (active)	1.87 µM (active)	1.18 µM (active)	3.32 µM (active)	0.59 µM (active)	4.69 µM (active)	14.8 µM (active)	0.526 µM (active)	–	–
NC(=O)c1cccc2cn(-c3ccc([C@@H]4CCCNC4)cc3)nc12	–	–	–	–	–	inactive	–	–	–	inactive	–
